# Laboratory results published in the supplement of paper PMC8728848.
# The full list was thinned out, with the strongest signals kept by preference.
# Legend:
# Experiment in all cases: glycan array binding signal (z-score within array); higher = stronger binding
# Settings in all cases: glycan notation: IUPAC condensed, linker removed
# [1] = target: GlcNAc(b1-3)[GlcNAc(b1-6)]Gal(b1-4)GlcNAc
# Outline: (§1)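 Glycan array data came from 3228 arrays in the Consortium for Functional Glycomics database, and only arrays with an available protein sequence were kept. Glycan names were put into IUPAC-condensed notation, and columns mapping to the same glycan were averaged. The binding signal is a within-array Z-score, averaged across arrays of one protein sequence run at different concentrations or buffers and across linkers. A negative Z-score can be read as non-binding.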
# [2] = target: Man(a1-3)[Man(a1-6)]Man(b1-4)GlcNAc(b1-4)GlcNAc
# Outline: as §1
# [3] = target: Man(a1-3)[Man(a1-6)]Man(b1-4)GlcNAc(b1-4)[Fuc(a1-6)]GlcNAc
# Outline: as §1
# [4] = target: Man(a1-6)Man
# Outline: as §1
# [5] = target: Neu5Ac(a2-3)Gal(b1-3)[Neu5Ac(a2-6)]GalNAc
# Outline: as §1
# [6] = target: Neu5Ac(a2-3)Gal(b1-4)GlcNAc
# Outline: as §1
# [7] = target: Neu5Ac(a2-3)Gal(b1-4)GlcNAc(b1-3)Gal(b1-4)GlcNAc(b1-3)Gal(b1-4)GlcNAc(b1-2)Man(a1-3)[Neu5Ac(a2-3)Gal(b1-4)GlcNAc(b1-3)Gal(b1-4)GlcNAc(b1-3)Gal(b1-4)GlcNAc(b1-2)Man(a1-6)]GalNAc
# Outline: as §1
# [8] = target: Neu5Ac(a2-3)Gal(b1-4)GlcNAc(b1-3)Gal(b1-4)GlcNAc(b1-6)[Gal(b1-3)]GalNAc
# Outline: as §1
# [9] = target: Neu5Ac(a2-3)Gal(b1-4)GlcNAc(b1-6)GalNAc
# Outline: as §1
# [10] = target: Neu5Ac(a2-3)GalNAc(b1-4)GlcNAc
# Outline: as §1
# [11] = target: Neu5Ac(a2-8)Neu5Ac(a2-3)Gal(b1-3)GalNAc(b1-4)[Neu5Ac(a2-3)]Gal(b1-4)Glc
# Outline: as §1
# [12] = target: Neu5Ac(a2-8)Neu5Gc(a2-3)Gal(b1-4)GlcNAc
# Outline: as §1
# [13] = target: Neu5Gc(a2-3)Gal(b1-4)GlcNAc
# Outline: as §1
# [14] = target: Neu5Gc(a2-3)Gal(b1-4)[Fuc(a1-3)]GlcNAc
# Outline: as §1
binder,measurement,setting,value
PX14343A-bvu-539-29-539 (Bacteroides vulgatus) (protein) DSLTESSSNTFWQTPDDALMALASCYDALQSNQLYNSDQYSLGPLYMDCISDNGGHFNWSGWMEGYDMAMGIHTPSSSIIGSYWKDCYEVISRCNVLIANIDRVDMDASQKAIYQAEAKTIRALMYINLTMTYQDVPFLTAPLTIDEAECEKTDRAAIVAHVMTDLQDAAEVLPQNASSRGHITKGAALSLLGRVALYNEKWDDAIAAYKQVQGLGYSLDPSYAKLFTQSGETSPEIIFAVRYEGPGMSEGAAFNAHWNTPLEAMNGTIDLADAYYCKDGKPTTDTKIAELNGGGGLDVSKPNPAHFENRDPRLYSTLFVPGMLWNGKGGIDTSASNPYANVYGGAAASLSTVYVYKYFDPTDTSNSWDNGQDFYVVRYAEVLLSLAEAMVQKGGYVYSDVTALVNEVRQRADVNMPTVEEVEGTSLSKDELLEVIKHERRVELAFEGLRLFDLYRWKELDKAVANIENERTMYGLAYEARKFNGERDYVWPLPTAELDTNKKLVQHDLWK,glycan array binding signal (z-score),[1],-0.27
same,glycan array binding signal (z-score),[2],-0.432
same,glycan array binding signal (z-score),[3],-0.297
same,glycan array binding signal (z-score),[4],-0.184
same,glycan array binding signal (z-score),[5],0.662
same,glycan array binding signal (z-score),[6],-0.373
same,glycan array binding signal (z-score),[7],8.35
same,glycan array binding signal (z-score),[8],-0.244
same,glycan array binding signal (z-score),[9],0.089
same,glycan array binding signal (z-score),[10],-0.142
same,glycan array binding signal (z-score),[11],-0.102
same,glycan array binding signal (z-score),[12],4.74
same,glycan array binding signal (z-score),[13],-0.254
same,glycan array binding signal (z-score),[14],-0.404
